A selection: hits, their analogues and other compounds. The true share with any hit is near 7.5%.
KinaseGlo FLuc: blocks Kinase-Glo luciferase, a counter-screen artifact. AID 1379. Potency, µM (doses to about 38.3 µM), without a hit: at the top dose activity change, negative = inhibition, most hits filed as inhibitors. Kinase-Glo luciferase, ATP luminescence, 8 min. actives 0.28% (n = 200,000). Q27757; note: % is set by controls: 0 for no effect and ±100 for the full control effect; nearly all actives have a fitted effect of over 60% in size
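Luminescence was the read-out, taken after 8-minute incubation at ambient temperature. Luciferase turned over luciferin with 10 uM ATP in imidazole pH 7.2 buffer containing KCl, MgCl2, Tween 20 and BSA.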
Rab9 prom act: Rab9 promoter activation; actives 2.8% (n = 320,000); Potency, µM (titrated, usually from 9.22 µM), for the others: at the highest dose activation, negative = inhibition, usual class: activators; Huh7 Rab9 promoter-luciferase reporter, luminescence, 24 h; AID 485297; note: % of control where 0% means no effect; nearly all actives have a fitted effect of over 60% in size
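Using Huh7 cells stably transfected with Rab9 promoter–luciferase, compounds were incubated 24 h at 37 °C, 5% CO2; luciferase luminescence was read 10 min after reagent addition.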
FLuc modulator: firefly luciferase modulation, counter-screen for miR-21 project; P08659; purified FLuc, Km substrates, luminescence inhibition; Potency, µM (top dose mostly 57.5 µM), without a hit: at the highest dose activity change, negative = inhibition, usual class: inhibitors; actives 6.9% (n = 360,000); AID 588342;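 note: plate controls were vehicle for no effect and reference inhibitor for full effect; nearly all actives have a fitted effect of over 55% in size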
Target sequence (P08659 whole entry, looked up): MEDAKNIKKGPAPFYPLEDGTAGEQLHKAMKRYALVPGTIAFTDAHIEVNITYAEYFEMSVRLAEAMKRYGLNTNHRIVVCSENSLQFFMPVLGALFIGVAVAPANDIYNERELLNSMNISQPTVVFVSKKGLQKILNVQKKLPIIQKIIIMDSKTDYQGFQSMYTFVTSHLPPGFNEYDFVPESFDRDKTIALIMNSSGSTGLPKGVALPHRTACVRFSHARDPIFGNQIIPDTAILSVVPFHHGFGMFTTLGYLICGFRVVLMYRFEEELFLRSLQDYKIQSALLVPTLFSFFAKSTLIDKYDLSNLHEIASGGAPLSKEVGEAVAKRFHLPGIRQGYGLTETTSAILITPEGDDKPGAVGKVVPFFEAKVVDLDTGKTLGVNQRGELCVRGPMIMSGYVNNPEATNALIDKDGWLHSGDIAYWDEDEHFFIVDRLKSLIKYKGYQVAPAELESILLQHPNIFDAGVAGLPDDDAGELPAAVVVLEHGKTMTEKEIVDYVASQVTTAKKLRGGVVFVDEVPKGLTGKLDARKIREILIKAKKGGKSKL
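Biochemical qHTS of compounds, final roughly 60 µM downward over six points, against 10 nM purified firefly luciferase using Km concentrations of substrates (10 uM D-luciferin, 10 uM ATP) in Tris acetate pH 7.5 buffer; luminescence output.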
SMN2 splice up: SMN2 splice variant enhancement; actives 2.8% (n = 210,000); HEK293 SMN2-luciferase splicing reporter, luminescence, 30-36 h; Potency, µM (series often up to 46.1 µM), without a hit: at the top dose activity change, positive = activation, most hits filed as activators; note: % of control where 0% means no effect; nearly all actives have a fitted effect of over 55% in size
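HEK293 cells carry an SMN2 […]–luciferase reporter in which exon 7 inclusion puts luciferase in frame. Cells were plated 10-12 h before compound addition, then incubated 30-36 h at 37C. ONE-Glo luminescence was read; sodium butyrate at 4.5 mM final served as control.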
NPC1 prom act: activates the NPC1 promoter | Huh7 NPC1 promoter luciferase reporter, 24 h | Potency, µM (highest dose often 9.22 µM), for the others: at the highest dose activation, usual class: activators | actives 2.4% (n = 320,000); note: % of control where 0% means no effect; nearly all actives have a fitted effect of over 60% in size
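Stable NPC1-promoter luciferase Huh7 line; cpd (DMSO) 24 h, 37 °C, 5% CO2; Amplite luciferase reagent 10 min RT; luminescence readout. qHTS format.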
ELG1 genotox: genotoxicity induction in ELG1-luciferase HEK293T cells | actives 1.3% (n = 330,000) | Potency, µM (highest dose often 46 µM), inactives show at the highest dose activity change, positive = activation, usual class: activators | HEK293T ELG1-luciferase reporter, luminescence, 16 h | AID 504466; note: % of control where 0% means no effect; nearly all actives have a fitted effect of over 60% in size
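Step 1: seed 2,000 HEK293T ELG1-luciferase cells per well. Step 2: add compound or DMSO, incubate 16 hr at 37 °C. Step 3: ONE-Glo, 30 min at room temperature, read luminescence.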
Starred values were filed as active, the others as inactive; ? = inconclusive; . = not tested or not shown; [ ] = remark or other dose. Calls come from the whole dose curve; as a rule, active = well fitted curve in the direction sought with a large enough effect; inconclusive = small, poorly fitted or top-dose-only effect, or another doubt; inactive = no such curve, though single readings can be large; an effect the other way counts as inactive or inconclusive. Potency is the fitted concentration of half-maximal effect.

SMILES	KinaseGlo FLuc	Rab9 prom act	FLuc modulator	SMN2 splice up	NPC1 prom act	ELG1 genotox
Cn1c(N)c(C(=O)COC(=O)COc2ccccc2Cl)c(=O)n(C)c1=O	.	-6%	5%	.	2%	0%
c1ccc(C(NCc2cccnc2)(c2ccccc2)c2ccccc2)cc1	.	-22%[46.1 µM]	.	.	-15%[46.1 µM]	.
COc1cc2ccccc2cc1C(=O)NC(=S)Nc1cccc(C(=O)O)c1	2%	2.2µM*	13µM*	20%	?	17%
O=C(NCCCn1ccnc1)c1cc(-c2cccs2)on1	-1%	3.2µM*	?	-2%	?	?
Cc1nn(-c2ccccc2)c2c1C(c1ccc(F)cc1F)C(C#N)=C(N)O2 (stereo not given)	1%	-1%	-2%	20%	1%	-3%
Cc1ccsc1/C=N/NC(=O)c1cc(-c2ccncc2)nc2ccccc12	-4%	-28%	-20%	-33%	-17%	2%
COc1ccccc1/C=C/C(=O)NCCc1ccccn1	.	2.8µM*	13µM*	.	?	?
COc1cc(/C=N/NC(=O)c2cc(-c3ccccc3)n[nH]2)ccc1O	-3%	.	.	.	.	.
Cc1c(C(=O)Nc2cccc(C(F)(F)F)c2)oc2ccc(S(=O)(=O)N3CCOCC3)cc12	1%	-15%	1%	-27%	-12%	-11%
Cc1[nH]c2ccccc2c1C(=O)COC(=O)C1CCC1	.	1%	15µM*	.	-2%	0%
COc1ccc(NC(=O)c2nc3ccccc3s2)cc1	8.9µM*	1.6µM*	1.1µM*	?	3.5µM*	1.3µM*
CCOC(=O)c1sc(N)c(C(=O)Nc2ccccc2)c1C	2%	2.8µM*	?	.	22%	17%
O=C(NCCCN1CCOCC1)c1cc2c(s1)CCCC2	-1%	16%	3%[2.3 µM]	25%	11%	8%
O=C(CSc1nc(-c2ccc(F)cc2)cs1)N1CCOCC1	0%	?	?	62%	29%	18µM*
Cc1ccc(SCC(=O)N2CCc3ccccc32)cc1	-2%	?	9.5µM*	?	19%	?
O=C(CSc1nccn(-c2cccc(F)c2)c1=O)Nc1ccc(Cl)cc1F	.	-5%	5%	.	1%	-5%
CN(C)S(=O)(=O)c1ccc2nc(NC(=O)c3cccnc3)sc2c1	-1%	.	3.8µM*	14µM*	.	.
CC1(C)CC(=O)C(C(c2cccc(O)c2O)C2C(=O)CC(C)(C)CC2=O)C(=O)C1	-2%[7.66 µM]	.	.	0%[9.22 µM]	.	.
COc1ccc(-c2cc(C(=O)Nc3cc(Cl)ccc3O)no2)cc1	.	?	?	.	3.5µM*	16µM*
Cc1cc(C)c2c(N)c(C(=O)Nc3c(C)n(C)n(-c4ccccc4)c3=O)sc2n1	.	10%	2%	.	-1%	5%
COc1cccc(/C=C/C(=O)NNC(=O)c2ccncc2)c1	.	-1%	?	.	0%	0%
O=C(N/N=C/c1ccc(N2CCOCC2)s1)c1ccc(NS(=O)(=O)c2cccs2)cc1	.	12%	27µM*	.	9%	1%
COC(=O)c1cccc(C(=O)Nc2ccc(C)cc2)n1	-20%	?	12µM*	-4%	3.5µM*	10%
COc1cccc(-c2cc(C(=O)N3CCc4ccccc4C3)[nH]n2)c1	.	22%	11µM*	.	26%	?
CCc1ccc(NC(=O)c2ccccc2SC)cc1	-12%	?	15µM*	?	?	?
CCCCN(C(=O)Cc1cccs1)c1nnc(-c2cccnc2)s1	-2%	28%	19µM*	20µM*	?	16%
C=CCn1c2ccccc2c(=O)c2cc(C#Cc3ccccn3)ccc21	.	-4%	7.6µM*	.	4µM*	3%
Cc1cccc(NC(=O)c2sc3nc4c(cc3c2N)CN(C(C)C)CC4)c1	.	.	-20%	-60%	.	.

Screening data deposited in PubChem by National Center for Advancing Translational Sciences (NCATS).
